# Bioassay records deposited in PubChem by Broad Institute.
# The full list was thinned out, with hits kept by preference.
# STK33 kin inh = inhibitors of human STK33 kinase | inhibition, % at 12.5 µM | AID 2322 | 27,000 compounds, 0.44% hits | ADP-Glo luminescence, MBP substrate | Q9BYT3; in the data active means inhibition above about 20%; inconclusive means no clear call, values can overlap the other calls
# Target sequence (Q9BYT3 whole entry, looked up): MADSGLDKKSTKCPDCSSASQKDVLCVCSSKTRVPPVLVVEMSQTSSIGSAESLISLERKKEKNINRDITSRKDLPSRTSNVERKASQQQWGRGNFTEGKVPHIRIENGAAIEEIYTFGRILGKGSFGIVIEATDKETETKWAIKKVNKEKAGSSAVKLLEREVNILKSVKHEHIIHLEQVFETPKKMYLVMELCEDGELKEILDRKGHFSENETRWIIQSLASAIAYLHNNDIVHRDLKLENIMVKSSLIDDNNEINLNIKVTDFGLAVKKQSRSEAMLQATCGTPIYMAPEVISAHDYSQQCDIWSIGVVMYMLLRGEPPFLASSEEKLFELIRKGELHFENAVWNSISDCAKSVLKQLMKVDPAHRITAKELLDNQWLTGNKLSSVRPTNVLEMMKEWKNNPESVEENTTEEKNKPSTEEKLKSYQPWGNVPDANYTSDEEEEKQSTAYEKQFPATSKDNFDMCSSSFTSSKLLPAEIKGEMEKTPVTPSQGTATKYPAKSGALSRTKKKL
# NOMO-1 viab = STK33 inhibitor candidate reducing NOMO-1 cell viability. NOMO-1 AML viability, CellTiter-Glo luminescence, 72 h. 37,000 compounds, 7.5% hits. inhibition, % (test concentration not listed); in the data active means inhibition above about 80%; inconclusive means no clear call, values can overlap the other calls
# PD-1 reversal = reversal of PD-1 mediated T-cell inhibition. primary human CD4 T cells, PD-L1 beads, CellTiter-Glo 96 h. activation, % (no concentration beside the values). 29,000 tested, under 10 active; call rule not given here;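 further: 0% = median vehicle wells and 100% = positive control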
# * = called active by the depositor; ? = inconclusive; nt = no result shown.
SMILES,STK33 kin inh,NOMO-1 viab,PD-1 reversal
COC(=O)c1ccccc1NC(=O)c1ccc(NC(=O)C(C)Oc2ccccc2)cc1 (centres undefined),5,0,2
O=C(Nc1cccc2ccccc12)C1CCCN1S(=O)(=O)c1ccccc1 (centres undefined),3,74,-1
Cc1cc(C)c2c3c1C1C=CCC1CN3C(C(=O)O)C1CC=CC21 (centres undefined),nt,115*,-1
COc1ccc(NC(=O)CN(c2ccccc2F)S(C)(=O)=O)cc1Cl,2,5,0
COc1ccc(Cl)cc1NC(=O)CN(c1ccc(I)cc1)S(C)(=O)=O,-8,28,0
CC(=O)OC1/C=C(/C(=O)O)CC/C=C(/C)C(=O)/C=C\C1(C)C (centres undefined),1,120*,-8
CC(=O)Nc1c(Br)c(C2CC2)nn1-c1ccccc1,nt,-18,0
CC1CCc2c(sc3ncnc(SCCOc4ccccc4)c23)C1 (centres undefined),-3,-13,4
COc1ccc(S(=O)(=O)Nc2ccc3c(c2)C(=O)N([C@@H](C)CO)C[C@@H](C)[C@@H](CN(C)Cc2ccc(Cl)c(Cl)c2)O3)cc1,0,114*,-3
C[C@@H]1CCCCO[C@H](CN(C)Cc2ccc(C(F)(F)F)cc2)[C@@H](C)CN([C@H](C)CO)C(=O)c2cc(NC(=O)Nc3ccc(F)cc3)ccc2O1,5,100*,0
COc1ccc(S(=O)(=O)Nc2ccc3c(c2)CC(=O)N([C@H](C)CO)C[C@@H](C)[C@@H](CN(C)Cc2ccc(Cl)c(Cl)c2)O3)cc1,2,114*,-1
Cc1cc2ccccc2n2c(SCC(N)=O)nnc12,-1,21,nt
COC(=O)CSc1nnc(-c2sc3ccccc3c2Cl)n1-c1ccc(OC)cc1,11,85*,-2
COc1cccc2oc(-c3ccccc3)cc(=O)c12,1,10,-2
COc1cccc(OC)c1C(=O)NC(=S)Nc1cccc(-c2nn3c(C)nnc3s2)c1,6,122*,-3
COc1ccc(NC(=O)Nc2cccc3c2O[C@H](CN(C)Cc2ccc4c(c2)OCO4)[C@H](C)CN([C@@H](C)CO)C3=O)cc1,nt,6,0
COC(=O)C1=C(N)OC2=C(CCCC2=O)C1c1cccnc1 (centres undefined),nt,-14,3
CCC1(CC)C(=O)c2cc3ccccc3cc2C1=O,nt,27,0
O=C(CSc1nc2ccccc2[nH]1)Nc1cccc2ccccc12,-3,13,-2
CC(C)(C)c1ccc(OCC(O)CN2CCN(CCO)CC2)cc1 (centres undefined),9,-8,-1
C[C@@H]1CN([C@H](C)CO)C(=O)c2cc(NC(=O)Cc3cn(C)c4ccccc34)ccc2O[C@H]1CN(C)Cc1ccc2c(c1)OCO2,1,24,1
NNC(=O)Cn1nnc(N2CCCC2)n1,nt,-7,0
O=C(CSc1nc(Nc2ccccc2)nc(N2CCOCC2)n1)N1CCc2ccccc21,0,20,nt
O=C(Cc1ccccc1)c1ccccc1C(=O)NCc1cccs1,0,26,-5
C[C@@H]1CN([C@@H](C)CO)C(=O)c2cc(NC(=O)CCC(F)(F)F)ccc2O[C@@H]1CN(C)Cc1ccc(-c2ccccc2)cc1,-1,64,-2
SMILES,STK33 kin inh,NOMO-1 viab,PD-1 reversal
O=C1O[C@H](c2ccccc2)[C@H](c2ccccc2)N2[C@H]1[C@@H](C(=O)N1CCCCCCC1)[C@]1(C(=O)Nc3ccc(C#CC4=CCCCC4)cc31)[C@H]2c1ccc(OCCO)cc1,22*,nt,nt
CC(C)n1cnc2c(Nc3cccc(Cl)c3)nc(NCCO)nc21,90*,31,7
Cc1ccc(C(=O)Nc2ccc(OCC(=O)O)cc2)cc1C,0,44,2
Cc1ccc(S(=O)(=O)N(C)C[C@H]2Oc3c(NC(=O)CCCCCC(=O)Nc4ccccc4N)cccc3C(=O)N([C@H](C)CO)C[C@@H]2C)cc1,nt,?,-1
O=c1c(Cl)c(NCc2ccco2)cnn1-c1ccccc1,-1,19,6
O=C(CSc1nnc(-c2cccc(Cl)c2)n1-c1ccccc1)Nc1ccc(F)c(F)c1,0,-19,1
COc1ccc(N2C(=O)CC(c3cn(Cc4ccccc4)c4ccccc34)C2=O)cc1 (centres undefined),nt,18,0
Cc1ccc(S(=O)(=O)Nc2ccc3c(c2)C(=O)N([C@H](C)CO)C[C@@H](C)[C@H](CN(C)Cc2ccc(-c4ccccc4)cc2)O3)cc1,-2,111*,-2
Cc1ccc(Nc2nc(N)nc(COc3cccc4cccnc34)n2)cc1,9,111*,-2
O=C(Cn1ccc([N+](=O)[O-])n1)Nc1cc(Cl)cc(Cl)c1,1,8,-1
Cn1nc(OC(C)(C)C(=O)Oc2ccc(Cl)cc2Cl)cc1C(F)(F)F,nt,33,0
O=C(O)C(Cc1ccsc1)c1ccccc1 (centres undefined),nt,-10,1
O=C1O[C@@H](c2ccccc2)[C@@H](c2ccccc2)N2[C@@H](c3ccccc3OCCO)[C@]3(C(=O)Nc4ccc(C#CCCO)cc43)[C@@H](C(=O)N3CCN(c4ncccn4)CC3)[C@H]12,18,nt,nt
O=C(COC(=O)c1ccc(N2C(=O)c3ccccc3C2=O)cc1)c1ccccc1,nt,19,0
C[C@H]1CN([C@@H](C)CO)C(=O)Cc2cc(NS(=O)(=O)c3cccs3)ccc2O[C@H]1CN(C)Cc1ccc(C(=O)Nc2ccccc2N)cc1,nt,141*,-4
CCN1C2=C(C(=O)CCC2)C(c2cccc(O)c2)C2=C1CCCC2=O,nt,-1,0
CSc1nc(N)nc(SCC(=O)c2ccc(Cl)s2)c1C#N,2,?,nt
COc1ccc(NC(=O)Nc2cccc3c2O[C@@H](CN(C)Cc2ccccc2)[C@H](C)CN([C@H](C)CO)C3=O)cc1,nt,117*,-8
CSc1ccc(C(Nc2ccccn2)c2cc(Cl)c3cccnc3c2O)cc1 (centres undefined),5,112*,-9
CC(C)C(=O)Nc1cccc(-c2nc3ccccc3c(=O)o2)c1,7,28,-1
Cc1cccc(NC(=O)c2ccc(OC(C)C(=O)Nc3ccc(Br)cc3)cc2)c1C (centres undefined),5,115*,0
O=c1c(O[C@@H]2O[C@H](CO)[C@H](O)[C@H](O)[C@H]2O)c(-c2ccc(O)c(O)c2)oc2cc(O)cc(O)c12,5,17,0
Cc1cccc(NC(=O)CSc2nnc(-c3cccnc3)n2-c2ccccc2)c1C,-1,12,1
c1coc(CCC2NCCn3cccc32)c1 (centres undefined),nt,57,-4
c1ccc(CC(Cc2nc3ccccc3[nH]2)c2nc3ccccc3[nH]2)cc1 (centres undefined),-1,28,nt
SMILES,STK33 kin inh,NOMO-1 viab,PD-1 reversal
Cc1ccc(-c2csc3nnc(SCC(=O)Nc4ccc(Cl)cc4)n23)cc1,3,17,0
CCc1nc(SCS(=O)(=O)c2ccc(C)cc2)c(C#N)c2c1CCCC2,-1,-5,-1
Cc1ccc2oc(-c3ccc(Cl)c(NC(=O)COc4ccc(C)c(C)c4)c3)nc2c1,3,16,4
COc1cccc2cc(C(=O)NCc3ccccn3)c(=O)oc12,-3,4,4
O=C(CN1C(=O)C2C3C=CC(C4CC34)C2C1=O)Nc1ccc(Oc2ccc(Br)cc2)cc1 (centres undefined),1,86*,-2
CCOc1ccc(-n2c(C)nnc2SCC(=O)Nc2ccc(Br)cc2F)cc1,0,5,0
Cc1ccc(C2C(C#N)=C(N)OC(C3CC3)=C2C#N)cc1 (centres undefined),-3,34,-3
CCCC(NS(=O)(=O)c1ccc(C)cc1)C(=O)O (centres undefined),-7,0,nt
